Laboratory results as given in PubChem BioAssay (NCATS).
Values without a mark were called inactive. Results filed as inconclusive are left out. Active and inactive are the calls of the source. Unless noted, calls follow the shape of the dose curve; as a rule, active = well fitted curve in the direction sought with a large enough effect; inconclusive = small, poorly fitted or top-dose-only effect, or another doubt; inactive = no such curve, though single readings can be large; an effect the other way counts as inactive or inconclusive.

Legend:
[1] = molecular target: Lysosomal acid glucosylceramidase (Homo sapiens) (UniProt P04062); experiment: Glucocerebrosidase-p2 (AID 348; in the data active = potency below about 10 µM; also: potency is read from the fitted curve at half-maximal effect); conditions: purified GBA, blue fluorogenic substrate, 40 min
Sequence of Lysosomal acid glucosylceramidase (Homo sapiens) (P04062 whole entry, looked up): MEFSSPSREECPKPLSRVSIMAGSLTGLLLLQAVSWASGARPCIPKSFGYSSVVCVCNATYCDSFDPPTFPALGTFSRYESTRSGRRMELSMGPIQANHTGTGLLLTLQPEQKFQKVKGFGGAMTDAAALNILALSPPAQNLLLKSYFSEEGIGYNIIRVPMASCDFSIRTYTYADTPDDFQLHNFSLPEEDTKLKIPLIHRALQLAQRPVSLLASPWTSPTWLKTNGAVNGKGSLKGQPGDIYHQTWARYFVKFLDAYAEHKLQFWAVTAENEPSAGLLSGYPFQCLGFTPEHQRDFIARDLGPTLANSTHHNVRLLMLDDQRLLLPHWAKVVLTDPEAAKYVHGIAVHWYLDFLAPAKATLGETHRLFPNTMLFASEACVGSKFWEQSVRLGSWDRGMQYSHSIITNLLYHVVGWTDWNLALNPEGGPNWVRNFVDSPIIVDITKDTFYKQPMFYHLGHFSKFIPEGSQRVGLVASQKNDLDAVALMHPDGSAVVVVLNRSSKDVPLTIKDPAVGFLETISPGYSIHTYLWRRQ
How it was run: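 Normal human glucocerebrosidase (0.2 nM) with blue fluorogenic substrate (80 uM final) in citrate/phosphate pH 5.9 with 10mM sodium taurocholate, 0.01% tween-20; 40 min RT, NaOH/glycine stop; fluorescence Ex 365/Em 440; AC50 from a titration from 0.6 nM upwards.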

[2] = AP1 Signaling Pathway (AID 357; active = well fitted curve in either direction with a large enough effect, not every such curve was filed as active; also: % is scaled to controls: 0 for no effect and ±100 for the full control effect); conditions: ME-180 AP-1-bla reporter, EGF-induced, beta-lactamase ratio, 5 h; at 7.69 µM (top of the series) unless noted
How it was run: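 Titration-series screen for positive or negative modulators of EC50 EGF-induced signaling in ME-180 cells carrying an AP-1-driven beta-lactamase reporter. After 5 hours at 37 degrees Celsius, CCF4 460nm/530nm emission ratio gave %Activity; AC50 values derived.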

[3] = molecular target: Cytochrome P450 1A2 (Homo sapiens) (UniProt P05177); experiment: p450-cyp1a2 (AID 410; calls by dose curve; also: potency is read from the fitted curve at half-maximal effect); conditions: recombinant CYP1A2, luciferin-ME demethylation, luminescence; series mostly up to 57 µM
Sequence of Cytochrome P450 1A2 (Homo sapiens) (P05177 whole entry, looked up): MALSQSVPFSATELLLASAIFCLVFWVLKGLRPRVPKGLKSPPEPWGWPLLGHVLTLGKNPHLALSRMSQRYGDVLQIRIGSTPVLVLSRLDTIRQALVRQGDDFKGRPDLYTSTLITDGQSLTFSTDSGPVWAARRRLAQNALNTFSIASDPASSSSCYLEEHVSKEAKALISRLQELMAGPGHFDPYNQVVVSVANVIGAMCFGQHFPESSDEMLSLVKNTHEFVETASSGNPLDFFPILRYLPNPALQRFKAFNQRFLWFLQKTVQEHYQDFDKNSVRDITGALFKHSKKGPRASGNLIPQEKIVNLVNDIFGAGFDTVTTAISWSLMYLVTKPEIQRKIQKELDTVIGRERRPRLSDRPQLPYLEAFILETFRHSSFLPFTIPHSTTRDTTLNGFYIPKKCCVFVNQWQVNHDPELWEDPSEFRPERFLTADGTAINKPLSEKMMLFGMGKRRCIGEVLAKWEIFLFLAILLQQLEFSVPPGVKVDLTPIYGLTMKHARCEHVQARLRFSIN
How it was run: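 Luminescent demethylation readout: Luciferin-ME (100uM, equal to Km) turned over by 20nM CYP1A2 for 60 min at room temperature after NADPH regeneration addition, following 10 min compound preincubation. Normalization used 57 uM furafylline as full inhibition.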

[4] = NFAT Signaling Pathway (AID 444; active = well fitted curve in either direction with a large enough effect, not every such curve was filed as active;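 also: carbachol stimulus at about its EC50 of 1 µM final; % is scaled to controls: 0 for no effect and ±100 for the full control effect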); conditions: Jurkat NFAT-bla M1, carbachol, beta-lactamase ratio, 5 h; at 7.69 µM (top of the series) unless noted
How it was run: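 Jurkat cells with NFAT-driven β-lactamase reporter and co-expressed M1 receptor, stimulated with carbachol (final 1 uM, ~EC50), compound titration, 5 h at 37 °C. CCF4 loaded 1 h at RT; 460/530 nm ratio gave %activity and AC50.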

[5] = Stat Signaling Pathway (AID 446; active = well fitted curve in either direction with a large enough effect, not every such curve was filed as active;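 also: ME-180 cervical cancer cells given 40 pM IL-6 alongside compound; SIE-controlled beta-lactamase reporter measured as 460/530 nm FRET emission ratio; % is scaled to controls: 0 for no effect and ±100 for the full control effect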); conditions: ME-180 (cervical carcinoma) SIE beta-lactamase reporter, IL-6 stimulated, 5 h; at 7.69 µM (top of the series) unless noted
How it was run: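 Normalization used AC90 stimulation (300 pM IL-6) and AC90 inhibition (125 nM pan-JAK inhibitor at 40 pM IL-6). The underlying signal is SIE-driven beta-lactamase in ME-180 cells after 5 h IL-6 exposure with compound.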

[6] = molecular target: Glucocorticoid receptor (Homo sapiens) (UniProt P04150); experiment: GR-GFP Redistribution (AID 450;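 active = compounds whose dose series gives a full or clear partial fitted curve of increased nuclear translocation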; also: potency is read from the fitted curve at half-maximal effect); conditions: U2OS GR-GFP nuclear translocation, laser cytometry, 2 h
Sequence of Glucocorticoid receptor (Homo sapiens) (P04150 whole entry, looked up, the tested form may be a part): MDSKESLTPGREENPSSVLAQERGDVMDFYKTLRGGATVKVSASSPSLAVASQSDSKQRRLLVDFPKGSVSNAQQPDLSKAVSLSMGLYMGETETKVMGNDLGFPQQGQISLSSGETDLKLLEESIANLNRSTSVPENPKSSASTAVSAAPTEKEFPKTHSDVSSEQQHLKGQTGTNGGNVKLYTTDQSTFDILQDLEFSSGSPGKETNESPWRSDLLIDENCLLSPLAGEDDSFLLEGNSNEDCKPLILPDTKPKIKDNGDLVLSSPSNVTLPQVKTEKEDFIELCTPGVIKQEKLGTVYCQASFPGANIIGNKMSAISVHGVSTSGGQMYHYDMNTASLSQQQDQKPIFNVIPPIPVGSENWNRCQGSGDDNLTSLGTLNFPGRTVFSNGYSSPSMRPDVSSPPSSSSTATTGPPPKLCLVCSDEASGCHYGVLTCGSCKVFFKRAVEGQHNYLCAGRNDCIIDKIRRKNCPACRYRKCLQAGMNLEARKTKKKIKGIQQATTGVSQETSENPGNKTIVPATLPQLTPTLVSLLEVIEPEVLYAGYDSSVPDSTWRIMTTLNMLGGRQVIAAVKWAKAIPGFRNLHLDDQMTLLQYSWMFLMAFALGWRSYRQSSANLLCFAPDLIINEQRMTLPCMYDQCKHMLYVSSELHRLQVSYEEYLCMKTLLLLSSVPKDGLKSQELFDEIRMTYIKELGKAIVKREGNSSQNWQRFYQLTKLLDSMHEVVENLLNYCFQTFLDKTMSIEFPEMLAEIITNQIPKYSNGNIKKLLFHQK

[7] = molecular target: Glucocorticoid receptor (Homo sapiens) (UniProt P04150); experiment: GR-EFC Redistribution (AID 451; calls by dose curve; also: potency is read from the fitted curve at half-maximal effect); conditions: CHO-K1 GR-EFC translocation, beta-gal luminescence, 2 h
How it was run: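 CHO-K1 cells expressing nuclear EA and GR-ED fragments of b-gal; compounds titrated up to 46 uM final, 2 h at 37 C. GR nuclear translocation read as complemented b-gal luminescence after 1 h RT detection.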

[8] = molecular target: Mitogen-activated protein kinase 10 (Mus musculus) (UniProt Q61831); experiment: JNK3 AlphaScreen Assay (AID 530; active = well fitted curve in either direction with a large enough effect, not every such curve was filed as active;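 also: kinase came from lysate of stimulated human HepG2 cells; signal reports phosphorylation of biotinylated GST-cJun 1-79 at Ser73 with 10 µM ATP; % is scaled to controls: 0 for no effect and ±100 for the full control effect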); conditions: JNK3 lysate, c-Jun phosphorylation; series mostly up to 57.1 µM
How it was run: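 Activity was read by AlphaScreen after JNK3-containing HepG2 lysate (cytokine pre-activated) phosphorylated biotinylated GST-cJun with 10 uM ATP at room temperature. Phospho-Ser73 cJun antibody with Protein-A acceptor beads provided detection.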

[9] = molecular target: 3',5'-cyclic-AMP phosphodiesterase 4B (Homo sapiens) (UniProt Q07343); experiment: qHTS Assay for Inhibitors of PDE-IV (AID 607; active = well fitted activation curve with a large enough effect in the main read-out, with a control signal flat, not every such curve was filed as active; also: % of control where 0% means no effect); conditions: HEK293 ACTOne CNG channel cells, membrane potential fluorescence; series mostly up to 22.9 µM
Sequence of 3',5'-cyclic-AMP phosphodiesterase 4B (Homo sapiens) (Q07343 whole entry, looked up): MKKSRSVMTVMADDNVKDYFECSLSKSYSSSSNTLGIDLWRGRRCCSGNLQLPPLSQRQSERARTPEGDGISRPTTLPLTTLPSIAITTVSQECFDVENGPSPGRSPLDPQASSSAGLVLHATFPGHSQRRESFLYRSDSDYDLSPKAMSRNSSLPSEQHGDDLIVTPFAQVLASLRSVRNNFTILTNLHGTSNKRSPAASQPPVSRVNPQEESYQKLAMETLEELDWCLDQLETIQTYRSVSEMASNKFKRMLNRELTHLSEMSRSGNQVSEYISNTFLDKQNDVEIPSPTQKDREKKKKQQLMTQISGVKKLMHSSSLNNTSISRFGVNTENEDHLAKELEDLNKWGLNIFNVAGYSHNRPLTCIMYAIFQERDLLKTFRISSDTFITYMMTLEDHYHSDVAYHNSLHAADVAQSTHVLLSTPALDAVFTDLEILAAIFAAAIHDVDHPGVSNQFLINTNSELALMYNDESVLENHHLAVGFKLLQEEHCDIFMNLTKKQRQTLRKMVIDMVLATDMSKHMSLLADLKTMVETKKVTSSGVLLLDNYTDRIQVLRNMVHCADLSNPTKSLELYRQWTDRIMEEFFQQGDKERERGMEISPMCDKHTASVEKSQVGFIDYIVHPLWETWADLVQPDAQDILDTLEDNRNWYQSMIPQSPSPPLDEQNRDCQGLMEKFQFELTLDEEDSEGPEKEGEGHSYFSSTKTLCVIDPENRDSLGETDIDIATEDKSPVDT
How it was run: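 HEK293 ACTOne cells with CNG channel (1000/well), endogenous PDE4; membrane potential dye, compounds up to 22.9 uM final. Fluorescence Ex 535/Em 590; RO 20-1724 (100 uM final) as reference.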

[10] = molecular target: Cytochrome P450 3A4 (Homo sapiens) (UniProt P08684); experiment: qHTS Assay for Inhibitors and Substrates of Cytochrome P450 3A4 (AID 884); conditions: recombinant CYP3A4, Luciferin-PPXE luminescence; series mostly up to 57.1 µM; also: potency is read from the fitted curve at half-maximal effect; nearly all actives have a fitted effect of over 50% in size
Sequence of Cytochrome P450 3A4 (Homo sapiens) (P08684 whole entry, looked up): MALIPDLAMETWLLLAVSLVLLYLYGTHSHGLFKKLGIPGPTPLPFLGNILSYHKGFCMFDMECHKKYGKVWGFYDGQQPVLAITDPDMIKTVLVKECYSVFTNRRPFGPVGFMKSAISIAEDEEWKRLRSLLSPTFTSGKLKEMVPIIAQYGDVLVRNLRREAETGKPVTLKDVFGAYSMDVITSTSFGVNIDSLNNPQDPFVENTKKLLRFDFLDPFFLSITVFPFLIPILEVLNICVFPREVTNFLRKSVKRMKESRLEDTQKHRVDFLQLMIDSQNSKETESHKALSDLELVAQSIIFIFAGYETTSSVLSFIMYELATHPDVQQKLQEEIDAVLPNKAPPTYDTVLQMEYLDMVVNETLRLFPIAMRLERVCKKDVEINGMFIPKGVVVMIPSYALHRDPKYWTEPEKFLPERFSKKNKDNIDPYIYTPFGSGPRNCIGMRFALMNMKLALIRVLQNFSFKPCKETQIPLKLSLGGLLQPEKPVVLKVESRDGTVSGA
How it was run: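 Luminescent readout of luciferin produced by CYP3A4 (20 nM) dealkylation of Luciferin-PPXE, 25 uM (its KM). NADPH-driven reaction ran 60 min at RT after 10 min compound preincubation; data scaled to 57 uM ketoconazole as 100% inhibition.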

[11] = molecular target: Cytochrome P450 3A4 (Homo sapiens) (UniProt P08684); experiment: qHTS Assay for Activators of Cytochrome P450 3A4 (AID 885); conditions: recombinant CYP3A4, Luciferin-PPXE luminescence, 60 min; series mostly up to 57.1 µM; also: nearly all actives have a fitted effect of over 65% in size
How it was run: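 Human CYP3A4 dealkylates Luciferin-PPXE to luciferin, which luciferase detection converts to light. Substrate was at its KM (25uM), buffer 200mM KPO4, reaction 60 min at RT.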

[12] = molecular target: Cytochrome P450 2C19 (Homo sapiens) (UniProt P33261); experiment: qHTS Assay for Inhibitors and Substrates of Cytochrome P450 2C19 (AID 899); conditions: recombinant CYP2C19, luciferin-H EGE luminescence; series mostly up to 57.1 µM; also: potency is read from the fitted curve at half-maximal effect; nearly all actives have a fitted effect of over 60% in size
Sequence of Cytochrome P450 2C19 (Homo sapiens) (P33261 whole entry, looked up): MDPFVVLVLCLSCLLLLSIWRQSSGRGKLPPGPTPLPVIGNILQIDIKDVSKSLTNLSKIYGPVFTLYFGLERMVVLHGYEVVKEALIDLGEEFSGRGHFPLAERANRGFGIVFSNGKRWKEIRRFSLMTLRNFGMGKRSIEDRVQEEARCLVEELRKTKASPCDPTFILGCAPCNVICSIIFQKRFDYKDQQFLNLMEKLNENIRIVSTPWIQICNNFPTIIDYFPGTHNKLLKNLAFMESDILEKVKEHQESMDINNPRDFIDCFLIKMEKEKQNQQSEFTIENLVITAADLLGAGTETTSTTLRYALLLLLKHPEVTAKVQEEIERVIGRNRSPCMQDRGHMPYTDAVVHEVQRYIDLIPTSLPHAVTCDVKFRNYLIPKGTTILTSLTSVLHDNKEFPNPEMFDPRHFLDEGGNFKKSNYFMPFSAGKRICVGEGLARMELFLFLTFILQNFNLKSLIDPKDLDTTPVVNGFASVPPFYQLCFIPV
How it was run: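 Luminescent read-out of luciferin formed from Luciferin-H EGE (10uM, equal to KM). Enzyme 5nM in 50mM KPO4; compound added, 10 min at 37C, then NADPH regenerating system for 60 min at 37C. Full inhibition defined by 57uM ketoconazole.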

[13] = molecular target: Dual specificity protein kinase CLK4 (Homo sapiens) (UniProt Q9HAZ1); experiment: qHTS Assay for Inhibitors of CDC-like Kinase 4 (Kinase-Glo Assay) (AID 1770); conditions: recombinant Clk4, Kinase-Glo ATP depletion luminescence; series mostly up to 66.7 µM; also: nearly all actives have a fitted effect of over 65% in size; also: potency is read from the fitted curve at half-maximal effect
Sequence of Dual specificity protein kinase CLK4 (Homo sapiens) (Q9HAZ1 whole entry, looked up): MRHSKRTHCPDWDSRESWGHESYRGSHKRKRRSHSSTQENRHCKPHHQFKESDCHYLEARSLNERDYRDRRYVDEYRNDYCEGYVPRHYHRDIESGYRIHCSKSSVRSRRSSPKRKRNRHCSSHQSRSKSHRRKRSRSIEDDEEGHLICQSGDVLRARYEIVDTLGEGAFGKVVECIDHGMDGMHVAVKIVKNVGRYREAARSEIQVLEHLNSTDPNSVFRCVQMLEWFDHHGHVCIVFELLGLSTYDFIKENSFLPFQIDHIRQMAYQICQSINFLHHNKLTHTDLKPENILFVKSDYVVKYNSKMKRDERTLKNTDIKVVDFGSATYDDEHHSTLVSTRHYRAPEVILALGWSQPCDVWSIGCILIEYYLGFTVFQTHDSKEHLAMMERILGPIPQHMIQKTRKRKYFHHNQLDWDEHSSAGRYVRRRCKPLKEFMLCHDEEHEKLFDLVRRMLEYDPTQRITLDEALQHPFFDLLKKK
How it was run: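 Luminescent ATP-depletion read-out (Kinase-Glo) after 4.5 h room-temperature reaction of Clk4 (25 nM final) with RS peptide (100 uM) and ATP (1 uM), pH 7.5 Tris buffer with MgCl2 and DTT.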

[14] = molecular target: Dual specificity protein kinase CLK4 (Homo sapiens) (UniProt Q9HAZ1); experiment: qHTS Assay for Inhibitors of CDC-like Kinase 4 (ADP-Glo Assay) (AID 1771); conditions: recombinant CLK4, ADP-Glo luminescence; series mostly up to 80 µM; also: nearly all actives have a fitted effect of over 70% in size; also: potency is read from the fitted curve at half-maximal effect
How it was run: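 ADP production was read by ADP-Glo luminescence after residual ATP depletion, following 1 h room-temperature reaction of 25 nM Clk4, 1 uM ATP and 100 uM RS peptide with MgCl2, EGTA, DTT and Triton X-100.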

[15] = molecular target: Ubiquitin carboxyl-terminal hydrolase 1 (Homo sapiens) (UniProt O94782); experiment: Inhibitors of USP1/UAF1: Pilot qHTS (AID 504865); conditions: purified USP1/UAF1, Ub-rhodamine cleavage fluorescence; series mostly up to 54.9 µM;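 also: rhodamine fluorescence freed from ubiquitin-rhodamine substrate followed over time; top concentration of the series differs between compounds; % is scaled to controls: 0 for no effect and ±100 for the full control effect; nearly all actives have a fitted effect of over 35% in size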
Sequence of Ubiquitin carboxyl-terminal hydrolase 1 (Homo sapiens) (O94782 whole entry, looked up): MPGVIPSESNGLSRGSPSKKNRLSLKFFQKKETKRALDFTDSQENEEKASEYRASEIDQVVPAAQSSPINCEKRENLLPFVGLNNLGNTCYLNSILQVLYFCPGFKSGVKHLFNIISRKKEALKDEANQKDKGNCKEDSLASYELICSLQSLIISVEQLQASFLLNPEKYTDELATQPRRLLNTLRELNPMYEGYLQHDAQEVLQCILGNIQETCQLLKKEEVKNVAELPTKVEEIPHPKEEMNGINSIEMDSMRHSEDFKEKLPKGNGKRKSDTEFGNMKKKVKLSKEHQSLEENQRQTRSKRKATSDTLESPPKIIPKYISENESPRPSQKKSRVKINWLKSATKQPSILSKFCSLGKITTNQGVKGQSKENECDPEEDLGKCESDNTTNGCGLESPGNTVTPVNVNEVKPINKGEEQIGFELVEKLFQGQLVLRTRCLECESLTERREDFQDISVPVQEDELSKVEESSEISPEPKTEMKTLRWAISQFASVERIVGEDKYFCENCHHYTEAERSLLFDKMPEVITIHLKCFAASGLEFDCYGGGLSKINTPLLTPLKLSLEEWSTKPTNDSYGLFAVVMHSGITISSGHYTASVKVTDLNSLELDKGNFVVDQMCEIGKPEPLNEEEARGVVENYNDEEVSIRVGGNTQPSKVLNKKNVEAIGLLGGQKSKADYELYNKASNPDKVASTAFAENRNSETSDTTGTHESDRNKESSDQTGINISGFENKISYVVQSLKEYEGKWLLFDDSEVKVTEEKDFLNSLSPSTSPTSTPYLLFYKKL
How it was run: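 Deubiquitinase activity followed as kinetic rhodamine fluorescence release from 150 nM Ub-Rho. 1 nM USP1/UAF1 with compound, after 15 min room-temperature preincubation, in HEPES pH 7.8 buffer containing TCEP, EDTA, BSA and Tween-20.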

[16] = Primary qHTS for small molecule stabilizers of the endoplasmic reticulum resident proteome: Secreted ER Calcium Modulated Protein (SERCaMP) assay (AID 1508630); conditions: SH-SY5Y GLuc-SERCaMP (Gaussia luciferase released on ER calcium loss) secretion, thapsigargin, luminescence; series mostly up to 38.4 µM; also: % is scaled to controls: 0 for no effect and ±100 for the full control effect
How it was run: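 The SH-SY5Y reporter protocol was run at 3 concentrations up to 38.3 uM (primary) or 11 concentrations (follow-up): 16 h compound, 100 nM thapsigargin for 4 h, then extracellular luciferase luminescence.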

[17] = molecular target: Dual specificity protein kinase CLK4 (Homo sapiens) (UniProt Q9HAZ1); experiment: qHTS Assay for Inhibitors of CDC-like Kinase 4 (ADP-FP Assay) (AID 1795); conditions: Transcreener ADP fluorescence polarization; series mostly up to 50 µM; also: nearly all actives have a fitted effect of over 60% in size; also: potency is read from the fitted curve at half-maximal effect
How it was run: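 Kinase activity was measured as ADP production using Transcreener orange tracer (4 nM) and ADP antibody (1 ug/mL) fluorescence polarization, with ADP calculated from a calibration curve. The 1 h reaction contained 6.25 nM Clk4, 1 uM ATP and 100 uM RS peptide at pH 7.5 with Mg2+.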

[18] = molecular target: Cytochrome P450 2C9 (Homo sapiens) (UniProt P11712); experiment: qHTS Assay for Inhibitors and Substrates of Cytochrome P450 2C9 (AID 883); conditions: recombinant CYP2C9, luciferin-H luminescence, 60 min; series mostly up to 57.1 µM; also: potency is read from the fitted curve at half-maximal effect; nearly all actives have a fitted effect of over 60% in size
How it was run: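 10nM CYP2C9 + 100uM Luciferin-H (=KM), 25mM KPO4; cpd 10 min 37C; NADPH regen, 60 min 37C; stop/detect with P450 Glo-Buffer 20 min; luminescence. Norm. to 57uM sulphaphenazole as full inhibition.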

Row | SMILES | Potency [1] [µM] | activity change, negative = inhibition [2] [%] | Potency [3] | activity change, negative = inhibition [4] [%] | activity, negative = inhibition [5] [%] | Potency [6] [µM] | Potency [7] [µM] | Potency [8] | Potency [9] | Potency [10] | Potency [11] | Potency [12] | Potency [13] | Potency [14] | Potency [15] | outcome [16] | Potency [17] | Potency [18]
1 | N#Cc1cccc(-c2cncnc2NCc2ccccc2)c1 | > 11.4 | 1.22 | 5.01 µM (active) | 2.64 | -1.62 | > 46 | > 46 | inactive | inactive | 1.26 µM (active) | inactive | 7.94 µM (active) | inactive | inactive | inactive | inactive |  | 
2 | CS(=O)(=O)Nc1cccc(-c2nccc(NCc3cccs3)n2)c1 |  |  |  | 14.7 | -12.9 | > 46 | > 46 | inactive | inactive |  |  |  | 28.2 µM (active) | 35.5 µM (active) | inactive | inactive | inactive | 
3 | COCCn1c(=O)c(-c2cccc(C#N)c2)nc2cnc(N3CCOCC3)nc21 | > 11.4 | -16.2 | 10 µM (active) | -8.26 | 3.4 | > 9.22 | > 46 | inactive | inactive |  |  |  | inactive | inactive | inactive | inactive |  | 
4 | COc1ccc(CNc2nc(-c3cccc(NS(C)(=O)=O)c3)nc3ccccc23)c(OC)c1 |  |  | 15.8 µM (active) |  |  | > 46 | > 46 | inactive |  | 2.51 µM (active) | inactive |  | inactive | inactive | inactive | inactive | inactive | 0.158 µM (active)
5 | c1cncc(-c2cc(NCc3cccs3)ncn2)c1 | > 11.4 | 19 | 1 µM (active) | 11.4 | 7.74 | > 46 | > 46 | inactive | inactive | 2.51 µM (active) | inactive |  | 25.1 µM (active) | 28.2 µM (active) | inactive | inactive |  | 
6 | N#CCCn1c(=O)cnc2cnc(Oc3cccc(Cl)c3)nc21 |  | 5.43 |  | -14 | -4.72 | > 9.22 | > 46 | inactive | inactive |  |  |  | inactive | inactive | inactive | inactive | inactive | 
7 | Cc1cnc(CNc2cc(-c3cccc(C#N)c3)ncn2)cn1 | > 11.4 | 8.07 | 15.8 µM (active) | 25.8 | 7.04 | > 46 | > 46 | inactive | inactive |  | inactive |  | 31.6 µM (active) | 35.5 µM (active) | inactive | inactive |  | 
8 | O=c1c(-c2ccccc2)nc2cncnc2n1-c1ccccc1 | > 11.4 | -10.5 | 5.01 µM (active) | 2.09 | 0.883 | > 9.22 | > 46 | inactive |  |  |  |  | inactive | inactive | inactive | inactive |  | 
9 | COc1ccc2[nH]cc(CCNc3cc(-c4ccc5c(c4)OCO5)ncn3)c2c1 |  |  |  | 19.3 |  | > 46 | > 46 |  |  |  |  |  | 3.98 µM (active) | 3.16 µM (active) | inactive | inactive | 2.51 µM (active) | 
10 | CCNc1ncc2nc(-c3cccc(C#N)c3)c(=O)n(Cc3cccc(OC)c3)c2n1 |  | -6.16 |  | -14.9 | -8.97 | > 9.22 | > 46 | inactive | inactive |  |  |  | inactive | inactive | inactive | inactive | inactive | 
11 | COc1cccc(-c2ccc3ncnc(N4CCOCC4)c3c2)c1 |  |  | 1 µM (active) |  |  | > 46 | > 46 | inactive |  |  | inactive | 3.98 µM (active) | 1.41 µM (active) | 1.58 µM (active) | inactive | inactive | 1.12 µM (active) | 
12 | Cc1cccc(CNc2ccnc(-c3cccc(C#N)c3)n2)c1 |  |  | 0.398 µM (active) |  |  | > 46 | > 46 |  | inactive | 1.26 µM (active) | inactive | 2.51 µM (active) | 11.2 µM (active) | 7.94 µM (active) | inactive | inactive | 11.2 µM (active) | 
13 | COc1ccc(CNc2ccnc(-c3ccc(C(=O)N(C)C)cc3)n2)c(OC)c1 | > 11.4 | -20 | 12.6 µM (active) | -8.82 | -4.52 | > 46 | > 46 | inactive | inactive | 3.98 µM (active) | inactive |  | inactive | inactive | inactive | inactive |  | 
